Laboratory results reported in PubChem BioAssay (NCATS).
Records with an inconclusive call do not appear. Activity calls are given as the source filed them. Unless noted, calls come from the whole dose curve; as a rule, active = well fitted curve in the direction sought with a large enough effect; inconclusive = small, poorly fitted or top-dose-only effect, or another doubt; inactive = no such curve, though single readings can be large; an effect the other way counts as inactive or inconclusive.

Experiments:
[1] = molecular target: Cytochrome P450 3A4 (Homo sapiens) (UniProt P08684); experiment: qHTS Assay for Inhibitors and Substrates of Cytochrome P450 3A4 (AID 884); note: nearly all actives have a fitted effect of over 50% in size; note: potency is the fitted concentration of half-maximal effect; for activity change, negative = inhibition: % is set by controls: 0 for no effect and ±100 for the full control effect
Sequence of Cytochrome P450 3A4 (Homo sapiens) (P08684 whole entry, looked up): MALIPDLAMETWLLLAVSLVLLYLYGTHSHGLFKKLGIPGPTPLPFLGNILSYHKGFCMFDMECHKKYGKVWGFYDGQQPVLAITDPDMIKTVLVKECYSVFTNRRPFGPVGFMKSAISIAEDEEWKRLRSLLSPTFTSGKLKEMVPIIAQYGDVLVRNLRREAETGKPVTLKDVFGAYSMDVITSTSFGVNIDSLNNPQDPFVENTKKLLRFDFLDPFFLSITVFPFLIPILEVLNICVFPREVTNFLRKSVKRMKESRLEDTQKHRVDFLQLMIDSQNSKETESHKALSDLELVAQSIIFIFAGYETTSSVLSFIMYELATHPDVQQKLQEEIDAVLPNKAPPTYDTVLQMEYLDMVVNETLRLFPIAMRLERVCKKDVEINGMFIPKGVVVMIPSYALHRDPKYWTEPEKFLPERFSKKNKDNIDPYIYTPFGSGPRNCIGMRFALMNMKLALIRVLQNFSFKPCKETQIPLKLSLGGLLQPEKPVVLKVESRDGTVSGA
How it was run: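 Luminescent readout of luciferin produced by CYP3A4 (20 nM) dealkylation of Luciferin-PPXE, 25 uM (its KM). NADPH-driven reaction ran 60 min at RT after 10 min compound preincubation; data scaled to 57 uM ketoconazole as 100% inhibition.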

[2] = qHTS Assay for Lipid Storage Modulators (AID 1519; calls by dose curve; for activity change, negative = inhibition: % is set by controls: 0 for no effect and ±100 for the full control effect); conditions: Drosophila S3 cells, BODIPY lipid droplet/cell ratio, laser cytometry, cells loaded with oleic acid; for activity change, negative = inhibition: at 57.5 µM (top of the series)
How it was run: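 Cells seeded at 5,000 per well were treated with compounds over a concentration series and loaded with oleic acid (400 uM, as added). Lipid droplet fluorescence (488 nm excitation, 500-530 nm channel) was read by laser-scanning cytometry and normalized to 20 uM Triacsin C.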

[3] = molecular target: Ubiquitin carboxyl-terminal hydrolase 1 (Homo sapiens) (UniProt O94782); experiment: Inhibitors of USP1/UAF1: Pilot qHTS (AID 504865); note: nearly all actives have a fitted effect of over 35% in size; note: potency is the fitted concentration of half-maximal effect;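 for activity change, negative = inhibition: rhodamine fluorescence freed from ubiquitin-rhodamine substrate followed over time; top concentration of the series differs between compounds; % is set by controls: 0 for no effect and ±100 for the full control effect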
Sequence of Ubiquitin carboxyl-terminal hydrolase 1 (Homo sapiens) (O94782 whole entry, looked up): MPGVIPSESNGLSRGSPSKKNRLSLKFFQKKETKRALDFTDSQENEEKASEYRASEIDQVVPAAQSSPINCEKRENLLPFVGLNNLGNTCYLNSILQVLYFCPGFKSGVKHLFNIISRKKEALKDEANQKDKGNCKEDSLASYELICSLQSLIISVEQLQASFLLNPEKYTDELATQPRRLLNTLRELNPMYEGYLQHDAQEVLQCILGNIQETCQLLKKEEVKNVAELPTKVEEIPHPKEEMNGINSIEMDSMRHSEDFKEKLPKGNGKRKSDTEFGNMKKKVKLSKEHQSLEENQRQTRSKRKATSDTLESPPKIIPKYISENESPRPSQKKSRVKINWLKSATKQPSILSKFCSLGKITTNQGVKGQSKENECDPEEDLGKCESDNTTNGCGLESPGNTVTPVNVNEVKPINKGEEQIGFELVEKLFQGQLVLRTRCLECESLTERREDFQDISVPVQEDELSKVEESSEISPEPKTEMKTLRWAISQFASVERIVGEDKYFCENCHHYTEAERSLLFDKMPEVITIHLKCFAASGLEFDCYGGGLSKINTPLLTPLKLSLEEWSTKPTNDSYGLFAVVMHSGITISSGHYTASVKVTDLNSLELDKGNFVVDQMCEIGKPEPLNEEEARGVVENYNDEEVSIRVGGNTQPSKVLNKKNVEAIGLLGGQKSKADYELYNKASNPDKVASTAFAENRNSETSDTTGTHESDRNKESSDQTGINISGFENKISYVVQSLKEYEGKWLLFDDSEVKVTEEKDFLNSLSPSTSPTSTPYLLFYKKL
How it was run: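 Kinetic fluorescence assay: 1nM USP1/UAF1, 15 min compound preincubation, then 150nM Ub-Rho; 480/540 nm.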

[4] = Confirmation and Secondary Assay for Modulators of Hemoglobin Beta Chain Splicing at IVS2 654 locus (AID 910);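 note: HeLa cells stably carrying EGFP split by mutant beta-globin IVS2-654 intron; per-well total GFP intensity by laser scanning cytometry after 2-day treatment; % of control where 0% means no effect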
How it was run: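 Readout: per-well total peak green fluorescence (488 nm ex, 500–520 nm em) from objects 5–250 µm, reflecting correct splicing of an EGFP-654 reporter. Compounds were applied for 2 days at 37 °C to overnight-plated HeLa EGFP-654 cells; controls were DMSO and 500 nM IVS2-654 PNA.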

[5] = Confirmation and Secondary Assay for Modulators of Hemoglobin Beta Chain Splicing at IVS2 705 locus (AID 930);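 note: HeLa cells stably expressing the EGFP-705 splicing reporter; GFP fluorescence per well restored by corrected splicing of the IVS2-705 intron in EGFP; % of control where 0% means no effect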
How it was run: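 HeLa EGFP-705 reporter; 500 cells/well, o/n 37C 5% CO2; cpd 2 d; 488 ex/500-520 em laser scan; total peak GFP intensity/well. Ref: 500 nM […] antisense PNA.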

[6] = molecular target: ATP-dependent 6-phosphofructokinase (Trypanosoma brucei brucei) (UniProt O15648); experiment: qHTS Assay to Find Inhibitors of T. brucei phosphofructokinase: hit validation (AID 492961);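 note: luminescence reports ADP formed as PFK phosphorylates fructose-6-phosphate with ATP; % is set by controls: 0 for no effect and ±100 for the full control effect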
Sequence of ATP-dependent 6-phosphofructokinase (Trypanosoma brucei brucei) (O15648 whole entry, looked up): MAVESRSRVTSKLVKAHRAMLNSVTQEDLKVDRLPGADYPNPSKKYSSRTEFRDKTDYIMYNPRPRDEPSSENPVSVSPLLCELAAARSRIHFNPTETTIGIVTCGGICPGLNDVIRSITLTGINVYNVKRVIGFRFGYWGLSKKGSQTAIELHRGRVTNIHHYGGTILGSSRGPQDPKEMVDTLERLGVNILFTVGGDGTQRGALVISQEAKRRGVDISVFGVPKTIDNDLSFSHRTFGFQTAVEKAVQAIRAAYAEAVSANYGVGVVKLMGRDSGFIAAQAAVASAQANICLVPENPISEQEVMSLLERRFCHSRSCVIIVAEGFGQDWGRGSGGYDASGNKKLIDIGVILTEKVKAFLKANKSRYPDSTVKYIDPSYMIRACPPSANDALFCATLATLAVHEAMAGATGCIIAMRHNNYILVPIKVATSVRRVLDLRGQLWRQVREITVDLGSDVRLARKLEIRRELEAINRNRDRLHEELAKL
How it was run: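 Measures ADP output of PFK (1.25 nM) at 0.1 mM ATP, 0.5 mM F6P, pH 8.0 TEA buffer with 5 mM MgCl2. No-enzyme wells define full inhibition; uninhibited enzyme wells define zero.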

[7] = molecular target: Luciferin 4-monooxygenase (Photinus pyralis) (UniProt P08659); experiment: Biochemical firefly luciferase enzyme assay for NPC (AID 624030);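 note: purified P. pyralis luciferase at 10 nM with luciferin and ATP substrate; 0% = DMSO and -100% = full luciferase inhibition by PTC124 control; nearly all actives have a fitted effect of over 70% in size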
Sequence of Luciferin 4-monooxygenase (Photinus pyralis) (P08659 whole entry, looked up): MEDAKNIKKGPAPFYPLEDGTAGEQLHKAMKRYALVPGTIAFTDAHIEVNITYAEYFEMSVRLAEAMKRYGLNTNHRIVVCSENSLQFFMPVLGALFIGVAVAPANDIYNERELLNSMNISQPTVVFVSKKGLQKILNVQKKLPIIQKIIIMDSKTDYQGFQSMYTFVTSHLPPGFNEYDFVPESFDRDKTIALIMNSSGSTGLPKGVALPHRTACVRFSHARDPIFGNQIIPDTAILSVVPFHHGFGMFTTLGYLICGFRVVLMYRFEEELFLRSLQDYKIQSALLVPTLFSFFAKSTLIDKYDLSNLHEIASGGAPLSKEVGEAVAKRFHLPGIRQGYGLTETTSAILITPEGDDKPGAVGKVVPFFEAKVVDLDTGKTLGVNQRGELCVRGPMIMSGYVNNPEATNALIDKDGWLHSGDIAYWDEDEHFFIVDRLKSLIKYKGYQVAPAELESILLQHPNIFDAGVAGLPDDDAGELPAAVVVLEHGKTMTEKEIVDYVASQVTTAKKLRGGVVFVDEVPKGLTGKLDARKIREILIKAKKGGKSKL
How it was run: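 Direct inhibition of firefly luciferase enzyme (10 nM final, 50 mM Tris Acetate) assessed by luminescence within 5 minutes. Percent activity scaled between DMSO and PTC124 positive control, with concentration-effect curves classified by fit quality and response.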

[8] = qHTS profiling for inhibitors of Plasmodium falciparum proliferation (AID 504749);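 note: 0% = DMSO vehicle and full inhibition = artemisinin control; nearly all actives have a fitted effect of over 60% in size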; conditions: P. falciparum in erythrocytes, SYBR Green DNA, 72 h, at 28.7 µM (top of the series)
How it was run: (§1)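 In a 72 h erythrocytic culture (37 C, humidified, 5% CO2) at 2.5% hematocrit and 0.3% starting parasitemia, compounds were tested; SYBR Green I in detergent lysis buffer stained parasite DNA overnight.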

CP192 = experiment: as above; conditions: P. falciparum in erythrocytes, SYBR Green DNA, 72 h; series mostly up to 28.7 µM
How it was run: as §1

CP211 = experiment: as above; conditions: P. falciparum in erythrocytes, SYBR Green DNA, 72 h; series mostly up to 28.7 µM
How it was run: as §1

CP286 = experiment: as above; conditions: P. falciparum in erythrocytes, SYBR Green DNA, 72 h; series mostly up to 28.7 µM
How it was run: as §1

P94_40 = experiment: as above; conditions: P. falciparum in erythrocytes, SYBR Green DNA, 72 h; series mostly up to 28.7 µM
How it was run: as §1

[9] = molecular target: Cytochrome P450 3A4 (Homo sapiens) (UniProt P08684); experiment: qHTS Assay for Activators of Cytochrome P450 3A4 (AID 885); note: nearly all actives have a fitted effect of over 65% in size
How it was run: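 Activators are scored by enhanced luminescence from CYP3A4 conversion of luciferin-PPXE (25uM, equal to KM) to luciferin, after 60 min at RT with an NADPH-regenerating system.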

[10] = measured here: cell count channel max response
[11] = measured here: lipid channel max response

In the case of `CC1CC[C@@]2(NC1)O[C@@H]1C[C@H]3C4CC=C5C[C@@H](O)CC[C@]5(C)C4CC[C@]3(C)[C@H]1[C@@H]2C` (some centres not stated), the Potency [1] is reported as “inactive”, the activity change, negative = inhibition [2] is reported as 7.46% (inactive) and the max response [2, 10] is reported as -0.557%. The max response [2, 11] was 6.71% and the Potency [3] was “inactive”.
In the case of `O=C(O)COc1cc(Cl)c(Cl)cc1Cl`, the Potency [1] is reported as “inactive”, the Potency [4] is reported as “inactive” and the activity change, negative = inhibition [2] is reported as 1.28% (inactive). For the same compound, the max response [2, 10] was 13.2%, the max response [2, 11] was 18.6% and the Potency [3] was “inactive”.
In the case of `CC(C)CC(CN)CC(=O)O` (configuration not stated), the Potency [1] is reported as “inactive”, the Potency [4] is reported as “inactive” and the Potency [5] is reported as “inactive”. The activity change, negative = inhibition [2] was 8.71% (inactive), the max response [2, 10] was 14.3% and the max response [2, 11] was 26.2%. The Potency [6] was “inactive”, the Potency [3] was “inactive” and the Potency [7] was “inactive”.
In the case of `CN1[C@@H]2CC(OC(=O)[C@H](CO)c3ccccc3)C[C@@H]1[C@H]1O[C@H]12` (some centres not stated), the activity change, negative = inhibition [2] is reported as 4.98% (inactive), the max response [2, 10] is reported as -8.42% and the max response [2, 11] is reported as -4.12%. For the same compound, the Potency [3] was “inactive”.
For `O=C1NC(=O)C(=O)C(=O)N1`, the Potency [1] was “inactive”, the activity change, negative = inhibition [2] was 2.7% (inactive) and the max response [2, 10] was 15%. The max response [2, 11] was 19.9% and the Potency [3] was 89.1 µM (active).
With `CCCCSP(=O)(SCCCC)SCCCC` the Potency [1] was “inactive”, the Potency [4] was “inactive” and the Potency [5] was “inactive”. The activity change, negative = inhibition [2] was 12.5% (inactive), the max response [2, 10] was 36.8% and the max response [2, 11] was 52%. The Potency [3] was “inactive”.
In the case of `CNC(=O)Oc1cccc2c1OC(C)(C)O2`, the Potency [1] is reported as “inactive”, the Potency [4] is reported as “inactive” and the Potency [5] is reported as “inactive”. For the same compound, the activity change, negative = inhibition [2] was 5.39% (inactive), the max response [2, 10] was 18% and the max response [2, 11] was 22.8%. The Potency [3] was “inactive”.
In the case of `CNC(C)[C@@H](O)c1ccccc1` (some centres not stated), the Potency [1] is reported as “inactive”, the Potency [5] is reported as “inactive” and the activity change, negative = inhibition [2] is reported as -6.91% (inactive). For the same compound, the max response [2, 10] was 19.3%, the max response [2, 11] was 12.8% and the Potency [6] was “inactive”. The Potency [7] was “inactive”, the activity, negative = inhibition ([8]; parasite line A) was -2.9% (inactive) and the activity, negative = inhibition ([8]; parasite line B) was -5.29% (inactive). The Potency (CP192) was “inactive”, the Potency (CP211) was “inactive” and the Potency (CP286) was “inactive”. For the same compound, the Potency (P94_40) was “inactive”.
In the case of `C[C@]12CCC3C(CC[C@H]4C[C@@H](O)CC[C@]34C)[C@@H]1CCC2=O` (some centres not stated), the Potency [9] is reported as “inactive”, the activity change, negative = inhibition [2] is reported as 0.0615% (inactive) and the max response [2, 10] is reported as -8.24%. For the same compound, the max response [2, 11] was -8.16% and the Potency [3] was “inactive”.
With `CNC1[C@@H](O)C(OC2C(N)C[C@H](N)[C@@H](O[C@@H]3OC(C(C)O)C(O)C(O)C3N)C2O)OC[C@]1(C)O` (some centres not stated) the Potency [1] was 20 µM (active), the Potency [9] was “inactive” and the Potency [4] was “inactive”. The Potency [5] was “inactive”, the activity change, negative = inhibition [2] was 8.52% (inactive) and the max response [2, 10] was 15%. The max response [2, 11] was 24.5% and the Potency [3] was “inactive”.
In the case of `CC(C)(C)C(=O)C(Oc1ccc(Cl)cc1)n1cncn1` (configuration not stated), the Potency [9] is reported as “inactive”, the Potency [4] is reported as “inactive” and the activity change, negative = inhibition [2] is reported as 7.2% (inactive). The max response [2, 10] was 5.9%, the max response [2, 11] was 16.7% and the Potency [3] was “inactive”.
For `CNC(=O)Oc1ccc2c(c1)[C@@]1(C)CCN(C)C1N2C` (some centres not stated), the activity change, negative = inhibition [2] was 4.58% (inactive), the max response [2, 10] was 3.75% and the max response [2, 11] was 14.3%. For the same compound, the Potency [3] was “inactive”.
For `COc1cc(C2c3cc4c(c(O)c3CC3COC(=O)C32)OCO4)cc(OC)c1OC` (configuration not stated), the Potency [1] was 1 µM (active), the Potency [9] was “inactive” and the Potency [4] was “inactive”. The Potency [5] was “inactive”, the activity change, negative = inhibition [2] was 3.6% (inactive) and the max response [2, 10] was 11.9%. For the same compound, the max response [2, 11] was 14.5% and the Potency [3] was “inactive”.
For `CCN1C[C@@]2(COC(=O)c3ccccc3N3C(=O)CC(C)C3=O)CC[C@H](OC)[C@]34C5C[C@@H]6[C@@H](OC)C[C@@](O)(C5[C@H]6OC)[C@@](O)(C13)[C@@H](OC)C24` (some centres not stated), the Potency [9] was “inactive”, the activity change, negative = inhibition [2] was 4.09% (inactive) and the max response [2, 10] was 6.93%. The max response [2, 11] was 19.9% and the Potency [3] was “inactive”.
